Assay outcomes deposited in PubChem by National Center for Advancing Translational Sciences (NCATS).
The list is not random: actives were taken first. Their share in the collection is about 6.1%.
D1 antag: blocks dopamine activation of the human D1 receptor | AID 504652 | hit rate 3.2% among 360,000 | HEK293 TREx D1 cells, calcium flux, dopamine EC80; stronger effect = lower value | activity change, negative = inhibition, % at 10 µM | P21728; in the data active means activity change below about -30%; further: on the % scale 0 is the no-effect control and ±100 the full control effect
Target sequence (P21728 whole entry, looked up): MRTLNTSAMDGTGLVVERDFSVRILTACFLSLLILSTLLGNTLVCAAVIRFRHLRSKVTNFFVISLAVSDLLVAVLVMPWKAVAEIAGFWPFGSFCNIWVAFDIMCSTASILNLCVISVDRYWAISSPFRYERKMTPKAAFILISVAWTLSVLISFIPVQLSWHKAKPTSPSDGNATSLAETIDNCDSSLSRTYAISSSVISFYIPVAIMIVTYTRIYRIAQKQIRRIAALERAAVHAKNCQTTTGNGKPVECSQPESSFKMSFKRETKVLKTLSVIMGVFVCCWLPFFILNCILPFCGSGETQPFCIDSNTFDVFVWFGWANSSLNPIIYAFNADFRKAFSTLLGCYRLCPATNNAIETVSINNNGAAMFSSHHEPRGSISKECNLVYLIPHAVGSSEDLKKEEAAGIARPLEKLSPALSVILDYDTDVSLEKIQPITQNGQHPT
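After overnight tetracycline induction at 30 C, force-coupled D1 HEK293 cells took up a no-wash calcium dye at room temperature. Compounds were added and monitored 180 s, and the response to EC80 dopamine was then recorded.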
D3 ag: activates the human D3 dopamine receptor. D3R DiscoveRx beta-arrestin cells, luminescence, 90 min. max activation, %. hit rate 0.58% among 410,000. P35462; in the data active means max activation above about 30%; further: 0% is about no effect
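Agonist-mode cell screen: cells plated at 1500/well and incubated overnight at 37 °C, then exposed to library compounds for 90 min at 37 °C. Detection reagent was added for 30–60 min at room temperature, and luminescence was read.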
D1 ag: activates the human D1 dopamine receptor; P21728; hit rate 1% among 360,000; activation, % at 2 µM; HEK293 T-REx D1 cells, calcium flux, agonist mode; in the data active means activation above about 30%; further: 0% is about no effect
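Inducible HEK293 T-REx D1 cells, force-coupled to calcium signalling, were plated at 4000 cells/well with tetracycline and held overnight at 30 C. After no-wash calcium dye loading, compound-evoked calcium rise over 180 s flagged agonists.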
D1 potentiator: potentiators of human D1 dopamine receptor. hit rate 0.036% among 360,000. potentiation, % at 10 µM. HEK293 TREx D1 cells, calcium flux, dopamine EC20 potentiation. P21728; in the data active means potentiation above about 30%; further: 0% is about no effect
DRD3 antagonist: blocks the human D3 dopamine receptor; D3R cells, DiscoveRx beta-arrestin luminescence, antagonist mode; stronger effect = lower value; AID 652054; hit rate 2.5% among 360,000; P35462; max response, negative = inhibition, %; in the data active means max response below about -50%; inconclusive means no clear call, values can overlap the other calls; further: on the % scale 0 is the no-effect control and ±100 the full control effect
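Cells expressing the human receptor were seeded at 1500 cells/well, incubated overnight at 37 degrees C in 5% CO2, then exposed to library compounds with dopamine controls for 90 minutes at 37 degrees C before luminescent detection.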
The depositor's hits bear a star; ? = inconclusive; nt = no result given.

SMILES | D1 antag | D3 ag | D1 ag | D1 potentiator | DRD3 antagonist
CC(=O)c1cccc(NC(=O)CCCSc2nc(-c3ccco3)cc(C(F)(F)F)n2)c1 | -1 | 6 | 7 | -4 | nt
c1ccc(SCCc2ccncc2)cc1 | -7 | 1 | 4 | -4 | 37
COc1ccccc1OCc1nc(-c2cccc(C)c2)no1 | 3 | 18 | 3 | 0 | nt
Cc1ccc2nc(NCCc3ccccc3)c3nncn3c2c1 | -21 | -6 | 0 | 0 | -22
COc1ccc(OC(=O)c2ccc(Cl)cc2)c(C(C)=O)c1 | -16 | -1 | 2 | 1 | -16
Cc1ccccc1C(=O)Nc1cccc(-c2ccc(N3CCOCC3)nn2)c1 | -37* | 1 | 5 | -1 | -1
CN(C)CCCN(C(=O)c1ccco1)c1nc2c(F)cccc2s1 | 19 | -7 | 7 | -2 | -12
CCC/C(C#CCCN1C(=O)c2ccccc2C1=O)=C1/c2ccccc2C(=O)N1c1ccccc1 | nt | 3 | nt | nt | 104
Cc1ccc(Nc2c(-c3ccc(C)cc3)nc3c(C)cccn23)cc1 | 12 | 3 | 3 | 8 | nt
CCOC(=O)c1ccc(NC(=O)C(CC)Sc2nc3ccncc3[nH]2)cc1 (centres undefined) | 25 | 6 | 53* | -1 | nt
Cc1ccccc1NC(=O)c1c(NC(=O)c2ccncc2)sc2c1CCC(C(C)(C)C)C2 (centres undefined) | 2 | 1 | 2 | 0 | nt
COc1ccc(-c2cc(C(=O)N3CC4(C)CC3CC(C)(C)C4)no2)cc1 (centres undefined) | -33* | -12 | 1 | -7 | -27
C/C(=N\NC(=O)c1nnn(-c2nonc2N)c1-c1ccc2c(c1)OCO2)c1ccc(C)cc1 | 53 | 3 | 104* | 16 | -9
Nc1nc(Sc2ccc([N+](=O)[O-])c3nonc23)c2[nH]cnc2n1 | nt | -11 | nt | nt | -60*
CCN(CC)S(=O)(=O)c1ccc(S(=O)(=O)Nc2ccc3c(c2)oc2ccccc23)cc1 | -6 | 1 | 3 | -5 | -58*
Cc1ccccc1Nc1ncnc2c1c(-c1ccccc1)cn2-c1ccc(F)cc1 | -34* | -3 | -3 | -3 | nt
Cc1ccc(NC(=O)OCCN2CCN(S(=O)(=O)c3ccc(C)cc3)CCC2=O)cc1 | 5 | 0 | -5 | -2 | 23
CC1=NOC(=O)/C1=C\c1ccc(-c2cc(Cl)ccc2Cl)o1 | 6 | -6 | -1 | -2 | -63*
COC(=O)C1CCN(S(=O)(=O)c2cc3c4c(c2)CC(=O)N4CCC3)CC1 | nt | 9 | -1 | -2 | nt
COc1cccc(OC)c1OCCNCC1CSc2ccccc2O1 (centres undefined) | nt | -81 | nt | nt | -95*
COc1ccc(CNC(=O)C2CCN(c3nc4ccccc4[nH]3)CC2)cc1OC | 7 | 6 | 3 | 2 | nt
CN1C[C@H]2CON(C)[C@H]2C[C@H]1c1cccc(N2CCOCC2)c1 | nt | -21 | nt | nt | 0
CCOc1ccc(OCCOc2cccc(C(F)(F)F)c2)cc1 | 3 | -5 | 8 | 4 | -4
O=C(CSc1nc2c(c(=O)n1-c1ccc(Cl)cc1)SCC2)NCC1CCCO1 (centres undefined) | -32* | -8 | 5 | -13 | ?
COc1ccc(NC(=S)N/N=C2\CC(C)(C)Oc3ccc(OC)cc32)cc1 | 0 | 0 | 1 | -5 | -24
SMILES | D1 antag | D3 ag | D1 ag | D1 potentiator | DRD3 antagonist
Cc1ccc(-n2c(C)cc(C=C(C#N)C#N)c2C)cc1 | -46* | -1 | 7 | -4 | 11
Cc1ccc(-c2csc3nc4cc(C(N)=O)ccc4c(=O)n23)cc1 | -7 | 1 | 2 | -7 | -61*
Clc1cccc(-n2ncc3c(NCCCN4CCOCC4)ncnc32)c1 | -77* | -18 | 1 | 3 | nt
CCN1CCN(C(c2cccs2)C(C)NC(=O)c2cccnc2)CC1 (centres undefined) | 1 | -9 | 2 | -5 | -12
O=C(CN1CCN(c2ccccc2F)CC1)Nc1ccccc1F | -4 | -13 | 3 | -4 | -58*
COc1ccc(-n2c(=O)c3c4c(sc3n(C)c2=O)CN(C(C)=O)CC4)cc1 | 0 | 6 | 1 | -7 | nt
COc1ccc(C(CC(=O)O)NS(=O)(=O)c2ccc3c(c2)NC(=O)CO3)cc1 (centres undefined) | 10 | -6 | 0 | -3 | 1
CSC1=C(C#N)C(c2ccccc2Cl)C(C(=O)c2cccs2)C(O)(C(F)(F)F)N1 (centres undefined) | -31* | 0 | 1 | -8 | 6
Cc1ccccc1CN1c2ccccc2-c2nc(SCC(=O)NCc3ccccc3)ncc2S1(=O)=O | 7 | -3 | 6 | 6 | nt
CCOc1ccc(N2C(=O)CC(NC3CCN(C(=O)c4cccc(Cl)c4)CC3)C2=O)cc1 (centres undefined) | 0 | 1 | 6 | 0 | 23
CCn1c(=O)c(-c2nc3ccccc3[nH]2)c(O)c2ccccc21 | 12 | -37 | -1 | -14 | -86*
CC1CN(C(=O)CCC(=O)NCc2cccs2)c2ccccc2O1 (centres undefined) | -8 | -5 | 0 | 3 | nt
CCN(CC)S(=O)(=O)c1ccc2c(c1)N(CC(=O)Nc1cccc(C)c1C)C(=O)C1CCCN21 (centres undefined) | 28 | 2 | 3 | 2 | nt
Cc1noc(NS(=O)(=O)c2ccc(NC(=O)c3ccc(Br)o3)cc2)c1C | -10 | 0 | 2 | 2 | -72*
N#CC(C(=O)OCc1ccccc1)c1nc2ccccc2nc1N1CCOCC1 (centres undefined) | 8 | -4 | 33* | 4 | -25
CCC(C(=O)NC(C)(C)C)n1c(-c2ccc(C)cc2)nc2ccccc21 (centres undefined) | nt | 53* | nt | nt | 0
Cc1cc(C)c(OCCCNCc2ccccc2)c(Br)c1 | 0 | -16 | 37* | -1 | -28
COc1ccc(CNC(=O)Cn2ncc3c([nH]c4ccccc43)c2=O)cc1 | 11 | 3 | 1 | 2 | nt
C=CCNc1nc2c(c(=O)n(C)c(=O)n2C)n1Cc1ccc(F)cc1 | 2 | 2 | 5 | -6 | -30
Cc1cc2c(n1-c1ccc(C(=O)NCCc3ccc(Cl)cc3)cc1)CCCC2 | -12 | -10 | 6 | -2 | nt
CCS(=O)(=O)c1ncc(Cl)c(C(=O)Nc2ccccc2)n1 | -30* | -23 | 5 | -3 | nt
Cc1ccc(S(=O)(=O)N2CCN(C(=O)CN3CCc4ccccc4C3)CC2)cc1 | -9 | -17 | 2 | -4 | ?
COc1ccc2nc(NC(=O)CN3CCN(C)CC3)sc2c1 | -5 | 3 | 3 | -1 | -59*
O=C(CN1CCN(S(=O)(=O)c2ccc(F)cc2)CC1)Nc1ccc(F)cc1F | -9 | 3 | 3 | -7 | 3
O=C(CS(=O)(=O)c1ccccc1Cl)N1CCOCC1 | -22 | -6 | 2 | 1 | 9
COc1cc2c(cc1OC)CN(Cc1cccs1)CC2 | 6 | -12 | -4 | 5 | -54*
Cc1ccc(S(=O)(=O)Nc2cc3c(C(=O)OCc4ccccc4)c(C)oc3c3ccccc23)c(C)c1 | 4 | 19 | 5 | -1 | nt
O=C1NC(=S)N(C(=O)c2ccc(F)cc2)/C1=C/c1ccccc1 | -8 | -1 | 80* | -2 | 4
CCC1(c2ccc(F)cc2)NC(=O)N(CC(=O)N2CCc3ccccc32)C1=O (centres undefined) | -15 | -3 | 58* | nt | 9
